Assay [1] concerns the target Glucocorticoid receptor (Homo sapiens) (UniProt P04150). The assay is described as follows: qHTS assay for small molecule agonists of glucocorticoid receptor signaling (AID 588532; active = well fitted curve in the direction sought with a large enough effect in the signal ratio, with a control signal flat; the % refers to the signal ratio;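 also: 100% = dexamethasone at 0.1 µM and 0% = DMSO only wells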). The conditions noted are these: HeLa MMTV-bla, beta-lactamase ratio, agonist, 18 h; stronger effect = higher value; percent of dexamethasone control, DMSO zero. The method, boiled down: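 Quantitative HTS using CellSensor MMTV-bla HeLa cells in charcoal/dextran-treated serum; compounds tested up to 92 uM. After 18 h at 37 C, CCF4 dye reported reporter induction.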
(In general: qHTS replaces the single test concentration by a dilution series.)

Assay [2] shares this target. Put plainly: qHTS assay for small molecule antagonists of glucocorticoid receptor signaling (AID 588533; active = well fitted inhibition curve with a large enough effect in the signal ratio, with a control signal flat, not every such curve was filed as active; the % refers to the signal ratio;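 also: cells stimulated with 2 nM dexamethasone as agonist; % is scaled to controls: 0 for no effect and ±100 for the full control effect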). The conditions noted are these: HeLa MMTV-bla, GRE beta-lactamase ratio, antagonist mode, 18 h; series mostly up to 76.8 µM. The method, boiled down: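 Antagonist-mode qHTS: compound titrations added to GRE-bla HeLa cells, then dexamethasone 2 nM final; 18 h, 37 C. CCF4 FRET fluorescence normalized to dexamethasone and DMSO; IC50 from Hill fit.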

Assay [3] is described as follows: qHTS assay for small molecule antagonists of peroxisome proliferator-activated receptor delta signaling (AID 588535; active = well fitted inhibition curve with a large enough effect in the signal ratio, with a control signal flat, not every such curve was filed as active; the % refers to the signal ratio; also: potency is read from the fitted curve at half-maximal effect;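 as to max response: cells co-treated with a PPAR-delta agonist as stimulator during compound exposure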). As to conditions: HEK293T PPARd-UAS-bla, beta-lactamase FRET ratio, 18 h; 460 nm channel. In short, it runs like this:
(§1)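 HEK293T PPAR-delta-UAS-bla cells, 4000/well, 2% charcoal/dextran FBS; 5 h 37 C; cpd titration; 18 h 37 C; CCF4 2 h RT; FI 460/530 nm; Hill fit → IC50, efficacy.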

Assay [4] deals with Peroxisome proliferator-activated receptor delta (Homo sapiens) (UniProt Q03181). The description is as above. As to conditions: HEK293T PPARd-UAS-bla, beta-lactamase FRET ratio, 18 h; series mostly up to 76.7 µM. The method, boiled down:
as §1

Assay [5] deals with Peroxisome proliferator-activated receptor gamma (Homo sapiens) (UniProt P37231). Put plainly: qHTS assay for small molecule agonists of peroxisome proliferator-activated receptor gamma signaling (AID 588536; active = well fitted curve in the direction sought with a large enough effect in the signal ratio, with a control signal flat, not every such curve was filed as active; the % refers to the signal ratio;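 also: 0% = DMSO basal wells and 100% = rosiglitazone at 2 µM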). The conditions noted are these: HEK293 PPARg-UAS-bla, beta-lactamase ratio, 16 h, percent of rosiglitazone response, DMSO as zero; series mostly up to 76.7 µM. The method, boiled down:
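GeneBLAzer PPAR-gamma-UAS-bla HEK293 cells in 1% charcoal/dextran-treated FBS medium were treated 16 h at 37 C with compounds. Beta-lactamase activity was read by CCF4 ratio (460/530 nm). Response was normalized to 2 uM rosiglitazone (100%) and DMSO, then Hill-fitted for EC50 and efficacy.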

For assay [6], the target named is Vitamin D3 receptor (Homo sapiens) (UniProt P11473). The assay is described as follows: qHTS assay for small molecule antagonists of vitamin D receptor signaling (AID 588541).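 Also: receptor activated by calcitriol during compound treatment; % is scaled to controls: 0 for no effect and ±100 for the full control effect.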 The conditions noted are these: HEK293T VDR-UAS-bla, beta-lactamase ratio, antagonist mode; series mostly up to 76.7 µM. The method, boiled down: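 Antagonist-mode beta-lactamase reporter assay: HEK293T VDR-UAS-bla cells were exposed to titrated compound alongside 1-alpha,25-dihydroxyvitamin D3 at 3 nM final for 16 h. Values were normalized to the 50 nM agonist control and DMSO basal, with IC50 and efficacy from Hill equation fits.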

For assay [7] the target is unchanged. Put plainly: qHTS assay for small molecule agonists of vitamin D receptor signaling (AID 588543).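 Also: 0% = DMSO basal and 100% = reference agonist control.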 The conditions noted are these: HEK293T VDR-UAS-bla, beta-lactamase ratio, 16 h; series mostly up to 76.8 µM. In short, it runs like this:
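Measured: β-lactamase reporter activity (CCF4, 405 nm excitation, 460/530 nm emission) in HEK293T VDR-UAS-bla cells after 16 h compound exposure at 37 °C. Normalization against 50 nM 1α,25-dihydroxyvitamin D3 and DMSO; Hill-fit EC50.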

The nature of assay [8]: qHTS assay for small molecule agonists of retinoid X receptor alpha signaling (AID 588544).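 As to activation: 0% = DMSO basal wells and 100% = reference agonist.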 As to conditions: HEK293T RXRa-UAS-bla, beta-lactamase reporter, 18 h; 530 nm emission.
For assay [9], the target named is Retinoic acid receptor RXR-alpha (Homo sapiens) (UniProt P19793). The assay is described as above. As to conditions: HEK293T RXRa-UAS-bla, beta-lactamase reporter, 18 h; series mostly up to 76.7 µM.
Assay [10] concerns the target Thyroid hormone receptor beta (Homo sapiens) (UniProt P10828). Put plainly: qHTS assay for small molecule agonists of thyroid hormone receptor beta signaling (AID 588545).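 Also: 0% = DMSO only and 100% = 10 nM T3.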 As to conditions: TR-UAS-bla GripTite HEK 293, beta-lactamase ratio, agonist mode, 18 h, percent of T3 response, DMSO as zero; series mostly up to 76.7 µM. In short, it runs like this:
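Efficacy and EC50 values derive from Hill fits of qHTS titration data, normalized to 10 nM T3 and DMSO-only wells. HEK 293 reporter cells were stimulated for 18 hrs at 37 C, with beta-lactamase activity measured by CCF4 fluorescence.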

The nature of assay [11]: qHTS assay for small molecule antagonists of retinoid X receptor alpha signaling (AID 588546; active = well fitted inhibition curve with a large enough effect in the signal ratio, with a control signal flat, not every such curve was filed as active; the % refers to the signal ratio;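 also: cells stimulated with 9-cis-retinoic acid as agonist; % is scaled to controls: 0 for no effect and ±100 for the full control effect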). The conditions noted are these: HEK293T RXRa-UAS-bla, beta-lactamase ratio, antagonist mode; measured here: W530 green channel, cytotoxicity proxy. In short, it runs like this:
(§2)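 Beta-lactamase reporter inhibition, read as CCF4 fluorescence ratio (ex 405, em 460/530 nm) after 2 h at RT. HEK293T UAS-bla cells, 2500/well, were stimulated with 9-cis-RA at 500 or 100 nM final alongside test compound for 18 h at 37 C.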

Assay [12] addresses Retinoic acid receptor RXR-alpha (Homo sapiens) (UniProt P19793). Described as above. The conditions noted are these: HEK293T RXRa-UAS-bla, beta-lactamase ratio, antagonist mode. In short, it runs like this: as §2
The target of assay [13] is Voltage-gated inwardly rectifying potassium channel KCNH2 (Homo sapiens) (UniProt Q12809). Put plainly: qHTS Assay for Small Molecule Inhibitors of the Human hERG Channel Activity (AID 588834; active = well fitted inhibition curve with a large enough effect;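 also: top concentration of the series differs between compounds; % is scaled to controls: 0 for no effect and ±100 for the full control effect; lower thallium flux fluorescence means stronger hERG block; nearly all actives have a fitted effect of over 50% in size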). As to conditions: U2OS BacMam hERG, FluxOR thallium flux fluorescence; series mostly up to 92.2 µM. The method, boiled down: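 Blockade is seen as reduced FluxOR thallium-flux fluorescence in U2OS cells expressing hERG from a BacMam construct, in Opti-MEM with 2% FCS. Concentration-response data fitted to the Hill equation for AC50.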

Assay [14] in a line: qHTS assay for small molecule activators of the p53 signaling pathway (AID 651743; active = well fitted activation curve with a large enough effect in the signal ratio, not every such curve was filed as active; the % refers to the signal ratio; also: % of control where 0% means no effect). As to conditions: HCT-116 p53RE-bla, beta-lactamase FRET ratio, 16 h; stronger effect = higher value. The method, boiled down:
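Read-out is fluorescence intensity from the LiveBLAzer B/G FRET substrate, added for 2 hours at room temperature after HCT-116 p53RE-bla cells had been incubated with compounds for 16 hours at 37 C.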

Assay [15] is described as follows: qHTS assay for small molecule activators of the nuclear factor-kappa B (NF-kB) signaling pathway (AID 651749; active = well fitted activation curve with a large enough effect in the signal ratio; the % refers to the signal ratio; also: % of control where 0% means no effect). As to conditions: NF-kB-bla ME-180 cells, beta-lactamase FRET ratio, 16 h; stronger effect = higher value. In short, it runs like this:
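Readout: beta-lactamase reporter driven by an NF-kB response element, detected fluorescently as loss of FRET. Cells were the ME-180 line, treated 16 hr at 37C with pin-transferred compound.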

Assay [16] has as its target Thyroid hormone receptor beta (Homo sapiens) (UniProt P10828). The assay is described as follows: qHTS assay for small molecule antagonists of thyroid hormone receptor beta signaling (AID 588547; active = well fitted inhibition curve with a large enough effect in the signal ratio, with a control signal flat, not every such curve was filed as active; the % refers to the signal ratio;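 also: cells stimulated with 0.4 nM T3 agonist during compound exposure; % is scaled to controls: 0 for no effect and ±100 for the full control effect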). As to conditions: TR-UAS-bla HEK293, beta-lactamase ratio, antagonist mode, 18 h. The method, boiled down: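 Inhibition of T3-driven (0.4nM final) beta-lactamase reporter activity was measured over 0.59 nM to 92 uM compound after 18 h at 37 C. The cells were GripTite HEK293 TR-UAS-bla in charcoal/dextran-stripped serum, with CCF4 ratio read-out and IC50 from Hill fits.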

Assay [17] in a line: qHTS assay for small molecule agonists of the antioxidant response element (ARE) signaling pathway (AID 651741; active = well fitted activation curve with a large enough effect in the signal ratio; the % refers to the signal ratio; also: potency is read from the fitted curve at half-maximal effect; as to activation: % of control where 0% means no effect). The conditions noted are these: HepG2 ARE-bla reporter, beta-lactamase FRET ratio, 16 h; series mostly up to 96 µM. In short, it runs like this:
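Quantitative HTS in HepG2 cells stably expressing an ARE-beta-lactamase reporter; 16 h compound exposure at 37 C, followed by 2 h room-temperature incubation with LiveBLAzer B/G FRET substrate and fluorescence measurement.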

Records with an inconclusive call do not appear. Calls of active or inactive are those of the source. Unless noted, calls follow the shape of the full dose curve.

Sequence of Peroxisome proliferator-activated receptor gamma (Homo sapiens) (P37231 whole entry, looked up): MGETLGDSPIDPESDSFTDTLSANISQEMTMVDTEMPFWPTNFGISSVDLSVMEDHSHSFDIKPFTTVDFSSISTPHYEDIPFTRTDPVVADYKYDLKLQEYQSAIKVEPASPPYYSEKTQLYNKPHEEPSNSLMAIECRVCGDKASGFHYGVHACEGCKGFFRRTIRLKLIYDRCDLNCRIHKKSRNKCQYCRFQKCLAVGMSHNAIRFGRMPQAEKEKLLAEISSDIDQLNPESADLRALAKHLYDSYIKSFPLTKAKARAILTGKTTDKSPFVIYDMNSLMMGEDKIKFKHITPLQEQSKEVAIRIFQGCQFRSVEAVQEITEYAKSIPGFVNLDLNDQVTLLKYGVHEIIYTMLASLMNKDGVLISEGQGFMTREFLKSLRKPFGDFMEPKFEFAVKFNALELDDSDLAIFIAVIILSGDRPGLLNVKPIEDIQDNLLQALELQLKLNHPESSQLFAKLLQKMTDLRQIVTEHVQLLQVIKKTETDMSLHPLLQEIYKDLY
Sequence of Voltage-gated inwardly rectifying potassium channel KCNH2 (Homo sapiens) (Q12809 whole entry, looked up): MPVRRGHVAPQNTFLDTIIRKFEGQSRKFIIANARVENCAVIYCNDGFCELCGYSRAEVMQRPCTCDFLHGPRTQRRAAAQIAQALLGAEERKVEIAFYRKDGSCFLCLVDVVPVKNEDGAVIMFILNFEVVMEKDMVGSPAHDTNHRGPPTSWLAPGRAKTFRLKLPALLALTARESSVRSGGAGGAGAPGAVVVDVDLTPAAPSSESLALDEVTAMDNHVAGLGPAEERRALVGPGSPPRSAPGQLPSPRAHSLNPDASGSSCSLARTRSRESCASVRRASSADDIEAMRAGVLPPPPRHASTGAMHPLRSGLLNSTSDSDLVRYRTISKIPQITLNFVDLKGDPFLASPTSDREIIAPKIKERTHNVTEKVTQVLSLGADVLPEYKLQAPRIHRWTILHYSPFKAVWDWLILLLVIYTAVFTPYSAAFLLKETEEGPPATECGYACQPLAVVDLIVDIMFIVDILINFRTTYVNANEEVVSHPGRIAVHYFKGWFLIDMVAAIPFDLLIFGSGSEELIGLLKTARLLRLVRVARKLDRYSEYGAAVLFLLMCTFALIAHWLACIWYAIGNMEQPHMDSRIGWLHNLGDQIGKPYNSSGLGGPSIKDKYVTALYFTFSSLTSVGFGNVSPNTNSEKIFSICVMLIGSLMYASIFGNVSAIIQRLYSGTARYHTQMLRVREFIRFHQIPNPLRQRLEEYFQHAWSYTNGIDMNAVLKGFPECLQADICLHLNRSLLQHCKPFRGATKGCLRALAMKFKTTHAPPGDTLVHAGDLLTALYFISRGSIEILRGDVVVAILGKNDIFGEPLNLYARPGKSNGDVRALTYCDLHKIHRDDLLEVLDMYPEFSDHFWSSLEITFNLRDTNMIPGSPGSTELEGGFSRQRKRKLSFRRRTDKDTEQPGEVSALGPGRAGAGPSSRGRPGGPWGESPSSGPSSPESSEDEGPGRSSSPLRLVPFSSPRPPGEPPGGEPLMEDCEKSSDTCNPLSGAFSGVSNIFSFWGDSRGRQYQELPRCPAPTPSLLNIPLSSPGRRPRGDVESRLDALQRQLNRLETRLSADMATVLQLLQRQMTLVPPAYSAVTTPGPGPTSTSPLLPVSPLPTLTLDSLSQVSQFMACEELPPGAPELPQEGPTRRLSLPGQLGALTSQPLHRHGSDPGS
Sequence of Vitamin D3 receptor (Homo sapiens) (P11473 whole entry, looked up): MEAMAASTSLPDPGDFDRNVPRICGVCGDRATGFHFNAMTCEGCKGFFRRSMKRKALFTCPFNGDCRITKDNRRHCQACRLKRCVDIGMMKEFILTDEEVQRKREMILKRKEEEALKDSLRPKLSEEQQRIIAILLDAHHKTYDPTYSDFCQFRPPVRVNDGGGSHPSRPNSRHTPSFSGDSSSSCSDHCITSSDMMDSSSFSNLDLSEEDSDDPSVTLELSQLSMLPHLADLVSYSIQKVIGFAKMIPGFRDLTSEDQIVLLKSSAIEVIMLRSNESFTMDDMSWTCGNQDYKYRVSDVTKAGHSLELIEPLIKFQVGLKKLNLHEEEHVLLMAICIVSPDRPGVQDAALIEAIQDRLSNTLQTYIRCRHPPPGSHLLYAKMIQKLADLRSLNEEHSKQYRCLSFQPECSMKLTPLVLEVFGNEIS
Sequence of Retinoic acid receptor RXR-alpha (Homo sapiens) (P19793 whole entry, looked up): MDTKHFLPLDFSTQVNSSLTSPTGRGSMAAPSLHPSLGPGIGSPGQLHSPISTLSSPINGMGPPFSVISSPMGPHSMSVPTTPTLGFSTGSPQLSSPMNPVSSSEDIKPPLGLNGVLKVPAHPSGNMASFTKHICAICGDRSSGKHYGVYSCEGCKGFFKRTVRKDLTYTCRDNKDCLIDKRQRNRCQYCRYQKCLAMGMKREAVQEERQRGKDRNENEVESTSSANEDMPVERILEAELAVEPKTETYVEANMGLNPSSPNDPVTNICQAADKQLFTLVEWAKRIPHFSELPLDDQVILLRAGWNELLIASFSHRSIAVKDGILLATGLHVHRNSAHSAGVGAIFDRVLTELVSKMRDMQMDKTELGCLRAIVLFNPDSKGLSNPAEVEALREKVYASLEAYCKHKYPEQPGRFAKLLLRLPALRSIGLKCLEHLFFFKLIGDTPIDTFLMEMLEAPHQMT
Sequence of Thyroid hormone receptor beta (Homo sapiens) (P10828 whole entry, looked up): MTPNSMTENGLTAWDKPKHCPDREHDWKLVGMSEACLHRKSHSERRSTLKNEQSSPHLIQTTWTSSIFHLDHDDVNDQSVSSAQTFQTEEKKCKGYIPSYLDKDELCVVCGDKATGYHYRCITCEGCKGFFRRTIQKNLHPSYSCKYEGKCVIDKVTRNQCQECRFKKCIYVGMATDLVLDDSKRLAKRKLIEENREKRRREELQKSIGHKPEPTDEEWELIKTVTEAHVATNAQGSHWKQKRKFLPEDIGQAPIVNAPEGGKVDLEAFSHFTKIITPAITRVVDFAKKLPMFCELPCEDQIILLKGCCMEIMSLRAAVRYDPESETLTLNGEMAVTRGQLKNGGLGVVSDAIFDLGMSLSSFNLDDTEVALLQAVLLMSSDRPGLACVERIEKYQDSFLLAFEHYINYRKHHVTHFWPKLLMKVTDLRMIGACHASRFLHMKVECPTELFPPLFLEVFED
Sequence of Glucocorticoid receptor (Homo sapiens) (P04150 whole entry, looked up): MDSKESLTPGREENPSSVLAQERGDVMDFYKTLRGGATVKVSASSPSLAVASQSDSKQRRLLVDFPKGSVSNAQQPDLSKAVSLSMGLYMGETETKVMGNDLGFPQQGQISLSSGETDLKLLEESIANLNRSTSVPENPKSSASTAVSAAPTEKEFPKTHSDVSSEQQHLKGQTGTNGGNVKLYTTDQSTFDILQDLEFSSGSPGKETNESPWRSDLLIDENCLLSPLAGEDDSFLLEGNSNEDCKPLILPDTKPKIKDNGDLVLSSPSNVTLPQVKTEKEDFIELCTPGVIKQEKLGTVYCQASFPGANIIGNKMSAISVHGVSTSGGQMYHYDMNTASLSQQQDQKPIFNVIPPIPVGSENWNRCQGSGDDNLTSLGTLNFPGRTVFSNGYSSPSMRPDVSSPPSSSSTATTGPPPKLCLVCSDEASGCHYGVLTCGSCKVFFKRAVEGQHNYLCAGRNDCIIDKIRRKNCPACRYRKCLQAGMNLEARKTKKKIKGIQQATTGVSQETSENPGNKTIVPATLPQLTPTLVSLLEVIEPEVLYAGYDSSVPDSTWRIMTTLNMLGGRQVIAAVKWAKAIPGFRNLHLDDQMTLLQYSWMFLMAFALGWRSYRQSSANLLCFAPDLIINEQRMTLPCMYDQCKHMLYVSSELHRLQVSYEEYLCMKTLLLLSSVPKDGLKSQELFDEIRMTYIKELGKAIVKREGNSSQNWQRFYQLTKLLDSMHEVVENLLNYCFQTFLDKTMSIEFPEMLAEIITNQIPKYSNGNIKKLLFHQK
Sequence of Peroxisome proliferator-activated receptor delta (Homo sapiens) (Q03181 whole entry, looked up): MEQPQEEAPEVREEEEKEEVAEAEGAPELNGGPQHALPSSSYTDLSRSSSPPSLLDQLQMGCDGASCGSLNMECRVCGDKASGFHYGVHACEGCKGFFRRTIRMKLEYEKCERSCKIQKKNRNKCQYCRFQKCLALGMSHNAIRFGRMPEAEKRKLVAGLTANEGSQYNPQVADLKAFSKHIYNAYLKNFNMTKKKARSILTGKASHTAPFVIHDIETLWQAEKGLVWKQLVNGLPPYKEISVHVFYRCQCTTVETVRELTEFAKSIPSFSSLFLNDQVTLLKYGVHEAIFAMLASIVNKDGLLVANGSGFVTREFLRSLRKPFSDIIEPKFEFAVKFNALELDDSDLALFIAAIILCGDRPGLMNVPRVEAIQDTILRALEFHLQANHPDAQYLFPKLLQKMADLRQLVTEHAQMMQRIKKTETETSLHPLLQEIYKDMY

For the molecule `Cc1ccc([N+](=O)[O-])c(N)c1`, the activation in assay [1] is -0.729% (inactive); in assay [14], -3.31% (inactive); in assay [15], -0.448% (inactive). Moreover, the result in assay [2], in assay [5], in assay [6], in assay [7], in [9] and in [10] was inactive. The max response was -3.65% in [3], 3% in assay [8], -20.5% in [11] and -4.21% (inactive) in assay [12]. The Potency result in [4] and in assay [13] was “inactive” in each case.

Turning to `CCc1ccccc1`, the activation in [1] was -5.09% (inactive); in [15], -1.59% (inactive). The outcome in assay [2], in assay [5], in assay [6], in assay [7] and in assay [9] was inactive. The max response is 15% in assay [3], 10.6% in [8], 3.87% in assay [11] and 1.68% (inactive) in assay [12]. The Potency result in assay [4] and in assay [13] was “inactive” throughout.

Turning to `O=C(O)/C=C/C(=O)O`, the results for the activation in assay [1], in assay [14] and in [15] were 27.1% (inactive), -2.03% (inactive) and -1.19% (inactive), respectively. Further, the outcome in [2], in assay [6], in [7], in [9] and in assay [10] was inactive. Also, the max response was -32% in assay [3], -9.62% in [8], -3.98% in assay [11] and 8.67% (inactive) in [12]. For the same molecule, the Potency result in assay [4] was “inactive”. Moreover, the activity change % (negative = inhibition) in assay [16] was 3% (inactive).

Consider `COc1ccc(N=[N+]([O-])c2ccc(OC)cc2)cc1`, for which the activation was 9.01% (inactive) in [1], -0.811% (inactive) in assay [14] and 0.0779% (inactive) in assay [15]. Moreover, the result in [2], in assay [5], in assay [6], in assay [7] and in assay [10] was inactive. Moreover, the max response in assay [3] was 8.26%; in [11] it was -4.97%; in [12], -10.1% (inactive). Further, the Potency result in assay [4] is “inactive”. Also, in [16], the activity change % (negative = inhibition) is 11.6% (inactive). In addition, in [17], the Potency was 37.6 µM (active).

Turning to `O=C1NC(=O)c2cc([N+](=O)[O-])ccc21`, the activation in [1] is -4.49% (inactive); in [14], -2.78% (inactive); in [15], 0.0192% (inactive). Further, the result in assay [2], in assay [5] and in assay [9] was inactive. The max response was -20.7% in assay [3], 3.03% in assay [8], 4.85% in assay [11] and 7.59% (inactive) in [12]. The Potency result in assay [4], in [13] and in [17] was “inactive” each time. For the same molecule, the activity change % (negative = inhibition) in [16] was 2.64% (inactive).

Turning to `CC(C)=CCl`, the activation is 2.68% (inactive) in assay [1], -2.89% (inactive) in assay [14] and 0.211% (inactive) in assay [15]. Moreover, the outcome in assay [2], in assay [6], in assay [7], in [9] and in assay [10] was inactive. For the same molecule, the max response in assay [3] was 6.55%; in [8], 6.48%; in assay [11] it was -7.86%; in assay [12], 7.55% (inactive). The Potency entry in [4], in assay [13] and in assay [17] was “inactive” throughout. Moreover, in assay [16], the activity change % (negative = inhibition) was -1.53% (inactive).

`O=Nc1ccc(NO)cc1`: the activation in [1] is 5.11% (inactive); in assay [14], -5.55% (inactive); in assay [15], -2.26% (inactive). For the same molecule, the result in [2], in assay [5], in assay [7] and in assay [10] was inactive. In assay [3], the max response is -72.9%. Besides, the results for the Potency in assay [4] and in assay [17] were 12.6 µM (active) and 13.3 µM (active), respectively. For the same molecule, the Potency entry in assay [13] is “inactive”.

For `O=C(Cl)c1c(Cl)cccc1Cl`, in assay [1], the activation is -4.67% (inactive). In addition, the outcome in [2], in assay [5], in assay [6], in assay [9] and in assay [10] was inactive. Further, the max response in assay [3] was -5.79%; in assay [8], -8.14%; in assay [11], -4.7%; in [12] it was 4.97% (inactive). The Potency entry in [4], in [13] and in [17] was “inactive” throughout. Besides, the activity change % (negative = inhibition) in [16] is -15.6% (inactive).

The values above are taken from PubChem BioAssay (NCATS).
